Data published in PubChem BioAssay AID651812 (National Center for Advancing Translational Sciences (NCATS), 2012).
Out of some 2,100 compounds screened, about 650 (31%) were called active. Not shown: some 16% with an inconclusive outcome. Some of the results follow. A number with no mark means an inactive call. The call rests on the fitted dose curve; in most records, active means well fitted inhibition curve with a large enough effect; inconclusive means small, poorly fitted or top-dose-only effect; inactive means flat fitted curve, though single readings scatter.

Experiment: qHTS for inhibitors of Vif-A3G interactions: Cherry picks; further: nearly all actives have a fitted effect of over 80% in size; on activity, negative = fluorescence increase: % of control where 0% means no effect
Settings: HeLa A3G-eYFP + Vif (tagged APOBEC3G with the HIV-1 protein that degrades it), 24 h; Potency: eYFP fluorescence increase; series mostly up to 36.9 µM; activity, negative = fluorescence increase: at the top concentration
Method in brief: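 HeLa cells stably expressing A3G-eYFP and Vif, cultured overnight then exposed to compounds at several concentrations for 24 hours at 37 C, 5% CO2; cellular yellow fluorescence (488 nm ex, 500-530 nm em) imaged on Acumen, MG132 positive control.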
Potency means the concentration at half of the fitted maximal effect.

Row | Compound | activity, negative = fluorescence increase | Potency
1 | CC1=CC(C)(C)NC(=S)N1c1ccc2ccccc2c1 | -1.3% | –
2 | COc1cnc(-c2ccccn2)nc1Oc1ccc(F)cc1F | 3.98% [at 46.1 µM] | –
3 | CCOC(=O)C1=C(C)N=c2sc(=Cc3cc(Cl)c(OCC(=O)O)c(Cl)c3)c(=O)n2C1c1cccc(OC)c1 (stereo not given) | -25.7% | –
4 | CN1C/C(=C\c2ccc(N3CCOCC3)cc2)C(=O)/C(=C/c2ccc(N3CCOCC3)cc2)C1 | – | 18.4 µM (active)
5 | CCOc1cc(C#N)c(NC(=O)c2cccnc2)cc1OCC | -0.835% | –
6 | c1ccc2c(-c3nc4ccccc4[nH]3)cccc2c1 | 2.87% | –
7 | Cc1c(N/N=C(\C#N)C(=O)c2ccc(Cl)cc2)c(=O)n(-c2ccccc2)n1C | – | 20.6 µM (active)
8 | CC(=O)Nc1ccc2nc(NC(=O)c3ccc([N+](=O)[O-])o3)sc2c1 | 1.09% | –
9 | COc1cccc(CNCCSc2nnnn2C)c1OCc1ccc(F)cc1 | 2.21% [at 46.1 µM] | –
10 | CC(C)(C)C(=O)/C(=C/c1ccc(Cl)cc1)n1cncn1 | 1.11% | –
11 | C=CCNC(=S)N/N=C/c1ccc(C)cc1C | 7.22% [at 46.1 µM] | –
12 | CS(=O)(=O)Nc1cccc(C2=NN(S(C)(=O)=O)C(c3ccc4c(c3)OCO4)C2)c1 (stereo not given) | -7.77% | –
13 | COc1ccc(S(=O)(=O)NCc2ccccn2)cc1NC(=O)c1ccc(C)cc1 | -5.54% | –
14 | Cc1cc(C)c2nccc(/C=C/c3ccc(N(C)C)cc3)c2c1 | – | 16.4 µM (active)
15 | O=C(Nc1ccc(N2CCOCC2)cc1)c1cccc2ccccc12 | -3.81% | –
16 | Cc1nc(-c2ccc(Cl)cc2)sc1C(=O)NN | 0.88% | –
17 | CCOc1ccc(S(=O)(=O)Nc2cc3c(C(=O)OC)c(COC)oc3c3ccccc23)cc1 | -1.7% [at 46.1 µM] | –
18 | Cc1cccc(C)c1NC(=S)NC(C)CCc1ccccc1 (stereo not given) | 8.84% [at 46.1 µM] | –
19 | COc1cc(/C=C2\C(=N)N3N=CSC3=NC2=O)cc(Br)c1OC(=O)c1ccco1 | 12.1% [at 46.1 µM] | –
20 | Cc1ccc2c(Cl)c(C)c(N3CCCC3)nc2n1 | 0.2% [at 46.1 µM] | –
21 | COc1ccccc1N1CCN(C(=O)c2cc(=O)c3cc(C)ccc3o2)CC1 | -7.42% | –
22 | CC(C)OC(=O)c1cc(C(=O)c2cc(F)ccc2O)coc1=N | – | 20.6 µM (active)
23 | COC(=O)c1cc(Nc2nc3ccccc3nc2NS(=O)(=O)c2ccc(C)cc2)ccc1Cl | 7.34% [at 46.1 µM] | –
24 | CC[n+]1c(/C=C/Nc2ccccc2)oc2ccccc21 | – | 14.6 µM (active)
25 | O=C(NCc1cccnc1)c1ccc([N+](=O)[O-])o1 | -7.07% | –

Row | Compound | activity, negative = fluorescence increase | Potency
26 | Cc1ccc(C(=O)NCCn2c(N)c(C#N)c3nc4ccccc4nc32)cc1 | – | 23.1 µM (active)
27 | CC(=O)Nc1cccc(-c2ccnc3c2CC(C)(C(=O)NCc2ccccc2)O3)c1 (stereo not given) | -10.7% | –
28 | Cc1cc(C)c[n+](-c2nc3ccccc3nc2[N-]S(=O)(=O)c2ccc(Br)s2)c1 | – | 18.4 µM (active)
29 | CC1CC(=O)C2=C(C1)OC(N)=C(C#N)C2c1coc2ccccc2c1=O (stereo not given) | – | 23.1 µM (active)
30 | O=c1c2cc3ccccc3n2cnn1Cc1ccccc1F | -10.9% | –
31 | CCOC(=O)N1CCN(/C=C(\C#N)c2nc3ccccc3s2)CC1 | – | 18.4 µM (active)
32 | C=CCN1C(=O)c2cccc3c(N4CCCCC4)ccc(c23)C1=O | – | 20.6 µM (active)
33 | Nc1[nH]c2cc([N+](=O)[O-])ccc2c1-c1ccccn1 | – | 8.2 µM (active)
34 | NC(=S)N/N=C/c1ccccc1OC(=O)/C=C/c1ccccc1 | 1.01% [at 46.1 µM] | –
35 | Cc1cc(-c2ccccc2)c2c3c(c(-c4ccccc4)n2n1)c(=O)n(C)c(=O)n3C | – | 18.4 µM (active)
36 | CN(C)c1ccc(/C=C/c2ccnc3cc(Cl)ccc23)cc1 | – | 13 µM (active)
37 | CCCCN(C)CC(O)Cn1cc(/C=C/C(=O)c2cccs2)c2ccccc21 (stereo not given) | – | 20.6 µM (active)
38 | O=S(=O)(Nc1nc2ccccc2nc1N1CCN(c2ccccn2)CC1)c1ccc(Cl)cc1 | – | 23.1 µM (active)
39 | CCOc1cc(C(=O)NN=C2CCCC2)cc(OCC)c1OCC | -3.08% | –
40 | N#CC1=C(N)C(C#N)(C#N)[C@H](c2ccoc2)[C@H]2CN(Cc3ccccc3)CC=C12 | -15.3% | –
41 | O=C(NC(=S)Nc1ccccc1N1CCCCC1)c1ccccc1 | 13.5% [at 46.1 µM] | –
42 | CC1Sc2ccc(C(=O)NCc3ccccn3)cc2NC1=O (stereo not given) | -21% [at 46.1 µM] | –
43 | COc1ccc(-c2cnc3c(NC=O)cc(-c4ccoc4)cn23)cc1OC | -15.1% | –
44 | O=C1CCCN1c1ccc(S(=O)(=O)Nc2ccc3c(c2)OCCO3)cc1 | -8.96% | –
45 | O=[N+]([O-])c1ccc(N/N=C/c2c[nH]c3ccccc23)cc1 | – | 11.6 µM (active)
46 | Cc1ccsc1/C=N\NC(=O)c1n[nH]c2c1CCC2 | -28.6% | –
47 | Cc1ccc(NS(=O)(=O)c2cc([N+](=O)[O-])ccc2N/N=C/c2sc(N3CCOCC3)nc2-c2ccccc2)c(C)c1 | – | 0.158 µM (active)
48 | CCOC(=O)c1c(-c2ccc(OC)cc2)csc1/N=C/C1=C(O)CCCC1=O | -5.4% [at 46.1 µM] | –
49 | CN1C(=S)N(c2cccnc2)C(=O)/C1=C\c1ccc(N(C)C)cc1 | – | 15.8 µM (active)
50 | Cc1ccc(NC(=O)Cc2ccc(-n3cccc3)cc2)c(C)c1 | 7.11% [at 46.1 µM] | –
